“And” between values parts separate entries of the source, which are not always exact repeats. Identical values can stand only once. Where a structure was tested more than once in an assay, its records may differ in their call. The source made the active and inactive calls. How the source made its calls: active means hit-call score of the fitted dose curve at least 0.9, where 1 is the maximum; inactive means score below 0.9.
The compounds below were run on Matrix Metallopeptidase 9 (MMP9), MMP9 (gene 4318) (assay: BSK_BE3C_MMP9: BioMAP Diversity Plus: BE3C Assay for Matrix Metallopeptidase 9 (MMP9) Biomarker Activity (AID 2284283)). Details: primary human bronchial epithelial cells.
Description: BSK_BE3C is a cell-based, multiplexed-readout assay that uses bronchial epithelial cell, a human lung primary cell, with measurements taken at 24 hours after chemical dosing in a 96-well plate.BSK_BE3C_MMP9 is an assay component measured in the BSK_BE3C assay. It measures MMP-9 antibody related to regulation of gene expression using ELISA technology.Data from the assay component BSK_BE3C_MMP9 was analyzed at the endpoint, BSK_BE3C_MMP9, in the positive analysis fitting direction relative to DMSO as the negative control and baseline of activity. Using a type of binding reporter, gain or loss-of-signal activity can be used to understand protein changes. To generalize the intended target to other relatable targets, this assay endpoint is annotated to the 'protease' intended target family, where the subfamily is 'matrix metalloproteinase'.
The levels of cell surface (or secreted, indicated by the prefix "s") biomarker endpoints were measured by ELISA. Overt cytotoxicity to cells in confluent adherent cultures (all systems other than the BT system) was assessed by measuring total protein levels using sulforhodamine B (SRB) staining in parallel cultures at the time of biomarker measurements, indicated as SRB endpoints. For proliferation assays for adherent cell types, individual cell types are cultured at sub-confluence and relative cell numbers quantified by SRB staining at time points optimized for each system (48 h: 3C and CASM3C systems; 72 h: BT and HDF3CGF systems; 96 h: SAg system). SRB was performed by staining cells with 0.1% SRB after fixation with 10% TCA and reading wells at 560 nm.Viability and proliferation of PBMC (T cells) was quantified by Alamar Blue reduction for the SAg and BT systems. For PBMC viability (referred to as PBMC Cytotoxicity within the assay endpoint names), cells were plated (75,000/well in a 96-well plate) and then chemical samples added for 1 h before addition of activators, SEB and TSST-1 (20 ng/mL final concentration each). Cells were incubated for 90 h. Then, Alamar Blue (20 uL/well) (Invitrogen, Cat DAL1100) was added for 6 h, and the plates were read with a fluorescence microplate reader at 546/580 nm (excitation/emission). For PBMC proliferation, cells were plated and activated as above but incubated for only 16 h prior to addition of Alamar Blue. Plates were read after 6 h.

Row | Compound | outcome | AC50
1 | CCCCCCCCCCCC(=O)N(C)CC(=O)O | inactive | –
2 | c1ccc(Nc2cccc3ccccc23)cc1 | – | 20 µM (active) and 26.6 µM (active)
3 | CCCC(C)C(=O)OCC (stereo not given) | inactive | –
4 | Oc1ccccc1Cc1ccccc1O | inactive | 20 µM (active)
5 | CC(C)C(=O)OCCc1ccccc1 | inactive | –
6 | O=C(O)C(F)(F)C(F)(F)C(F)(F)C(F)(F)C(=O)O | inactive | –
7 | C[N+](C)(C)CCCNS(=O)(=O)C(F)(F)C(F)(F)C(F)(F)C(F)(F)C(F)(F)C(F)(F)C(F)(F)C(F)(F)F | inactive | –
8 | Nc1nc(N)nc(-c2ccccc2)n1 | inactive | –
9 | CC(CCC(=O)O)(c1ccc(O)cc1)c1ccc(O)cc1 | inactive | –

— PubChem BioAssay (EPA / NIEHS)
